Measurements taken from PubChem BioAssay (Tox21).
Inconclusive results are not listed. Activity calls are given as the source filed them. Unless noted, calls come from the whole dose curve.

What was measured:
[1] = Nuclear factor erythroid 2-related factor 2/antioxidant responsive element (Nrf2/ARE) small molecule agonists: qHTS cell viability counter screen in human keratinocytes (AID 1919968; active = well fitted curve in the direction sought with a large enough effect in the repeat runs; an effect the other way counts as inactive or inconclusive; note: nearly all actives have a fitted effect of over 55% in size)
Summary of the method: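 Stably transfected HaCaT (KeratinoSens), 1,500/well. Test agents in DMSO were applied for 23 h, 37 C/5% CO2. CellTiter-Fluor was incubated 1 h before the fluorescence read.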

[2] = Nuclear factor erythroid 2-related factor 2/antioxidant responsive element (Nrf2/ARE) small molecule agonists: luciferase reporter gene qHTS assay in human keratinocytes (AID 1919969); note: nearly all actives have a fitted effect of over 35% in size
[3] = target: Gonadotropin-releasing hormone receptor (Homo sapiens) (UniProt P30968); test: Human gonadotropin-releasing hormone receptor (GnRHR) small molecule agonists, calcium flux assay in GnRHR-HEK293 cells (AID 1920063); note: nearly all actives have a fitted effect of over 35% in size
Sequence of Gonadotropin-releasing hormone receptor (Homo sapiens) (P30968 whole entry, looked up): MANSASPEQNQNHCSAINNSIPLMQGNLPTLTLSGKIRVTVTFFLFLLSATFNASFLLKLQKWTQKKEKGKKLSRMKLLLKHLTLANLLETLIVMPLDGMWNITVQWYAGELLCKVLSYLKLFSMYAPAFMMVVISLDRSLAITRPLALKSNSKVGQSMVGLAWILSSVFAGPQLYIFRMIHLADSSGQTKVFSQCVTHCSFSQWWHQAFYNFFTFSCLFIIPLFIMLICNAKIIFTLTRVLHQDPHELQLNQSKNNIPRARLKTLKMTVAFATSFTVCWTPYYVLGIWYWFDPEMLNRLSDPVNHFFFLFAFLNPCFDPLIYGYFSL
Summary of the method: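 Stable human GnRHR HEK293 line. 18 h plating, then calcium dye for 1 h at 37 C. Agonist-mode compound addition from DMSO stocks; fluorescence monitored 3 min.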

[4] = target: KiSS-1 receptor (Homo sapiens) (UniProt Q969F8); test: Human kisspeptin (KISS1R) small molecule agonists, calcium flux assay in KISS1R-HEK293 cells (AID 1920064; active = well fitted curve in the direction sought with a large enough effect in the repeat runs; an effect the other way counts as inactive or inconclusive)
Sequence of KiSS-1 receptor (Homo sapiens) (Q969F8 whole entry, looked up): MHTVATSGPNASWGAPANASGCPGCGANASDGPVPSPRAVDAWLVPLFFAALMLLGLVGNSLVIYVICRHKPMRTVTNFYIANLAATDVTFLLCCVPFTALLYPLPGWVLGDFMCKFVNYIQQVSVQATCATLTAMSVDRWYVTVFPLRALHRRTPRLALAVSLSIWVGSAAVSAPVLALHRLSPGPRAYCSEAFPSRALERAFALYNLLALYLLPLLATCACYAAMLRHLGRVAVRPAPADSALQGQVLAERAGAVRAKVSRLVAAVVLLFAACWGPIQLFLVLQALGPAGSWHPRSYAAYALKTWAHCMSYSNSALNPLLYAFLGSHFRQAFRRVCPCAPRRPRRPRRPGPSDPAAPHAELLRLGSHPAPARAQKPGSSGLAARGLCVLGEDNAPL
Summary of the method: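 After overnight (18 h) culture at 37 C/5% CO2, human KISS1R-HEK293 cells received calcium dye for 1 h, then test compound; emission at 540 nm (excitation 480 nm) was tracked for 3 min.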

[5] = G protein-coupled receptor (GPCR) small molecule agonists, calcium flux assay: HEK293 wild type cell line counter screen (AID 1920065)
Summary of the method: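 Following 18 h incubation at 37 C/5% CO2, plates got calcium dye for 1 h; compounds, ATP or DMSO were then pinned in and fluorescence followed kinetically (480/540 nm).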

[6] = p53 small molecule agonists, cell-based qHTS assay with human liver microsomes (AID 1963577)
Summary of the method: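 Compounds act here after metabolic activation: human liver microsomes and NADPH, both at 0.5 mg/mL final, were co-added to p53RE-bla cells. Incubation ran 16 h at 37 C, followed by LiveBLAzer detection.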

[7] = p53 small molecule agonists, cell-based qHTS assay with human liver microsomes: qHTS cell viability counter screen (AID 1963579); note: nearly all actives have a fitted effect of over 45% in size
Summary of the method: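 Cells carrying the p53 response-element beta-lactamase reporter are treated for 16 h at 37 C with test compounds in the presence of human liver microsomes and NADPH (both 0.5 mg/mL final); ATP-based CellTiter-Glo luminescence then reports viability.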

[8] = p53 small molecule agonists, cell-based qHTS assay: qHTS cell viability counter screen (AID 1963581); note: nearly all actives have a fitted effect of over 45% in size
Summary of the method: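 qHTS counter screen: 16 h compound exposure at 37 C of p53RE-bla HCT-116 cells (4,000 per well, seeded 5 h prior), cell viability by ATP luminescence.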

[9] = p53 small molecule agonists, cell-based qHTS assay (AID 1963582; active = well fitted activation curve with a large enough effect in the signal ratio in the repeat runs, not every such curve was filed as active; the % refers to the signal ratio)
Summary of the method: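 Measured: fluorescence from cleaved LiveBLAzer substrate. System: p53RE-bla cells, 16 h compound treatment at 37 C, 2 h substrate step at room temperature.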

[10] = target: 5-hydroxytryptamine receptor 2A (Homo sapiens) (UniProt P28223); test: 5-hydroxytryptamine receptor 2A (HTR2A) small molecule antagonists, cell-based qHTS assay (AID 1963586); note: nearly all actives have a fitted effect of over 45% in size
Sequence of 5-hydroxytryptamine receptor 2A (Homo sapiens) (P28223 whole entry, looked up): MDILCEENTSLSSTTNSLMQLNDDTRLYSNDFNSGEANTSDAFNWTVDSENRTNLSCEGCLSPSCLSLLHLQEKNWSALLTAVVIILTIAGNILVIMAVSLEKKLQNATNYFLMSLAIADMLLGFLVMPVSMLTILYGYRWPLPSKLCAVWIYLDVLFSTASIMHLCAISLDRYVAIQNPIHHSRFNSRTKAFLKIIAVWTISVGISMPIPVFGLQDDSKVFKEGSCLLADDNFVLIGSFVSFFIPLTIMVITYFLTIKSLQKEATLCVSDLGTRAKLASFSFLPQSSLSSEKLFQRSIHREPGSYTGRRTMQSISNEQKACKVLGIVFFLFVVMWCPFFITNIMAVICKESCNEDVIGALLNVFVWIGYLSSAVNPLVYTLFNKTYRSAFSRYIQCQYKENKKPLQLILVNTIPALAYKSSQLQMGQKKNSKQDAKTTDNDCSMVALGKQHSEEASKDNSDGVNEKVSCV
Summary of the method: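 CHO cells stably expressing human HTR2A were plated for 18 h at 37 C, then loaded with calcium dye for 1 h. Compounds were preincubated 5 min at room temperature before DOI (4 nM solution) was added. Kinetic fluorescence was read for 3 min.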

[11] = target: 5-hydroxytryptamine receptor 2A (Homo sapiens) (UniProt P28223); test: 5-hydroxytryptamine receptor 2A (HTR2A) small molecule agonists, cell-based qHTS assay (AID 1963587); note: nearly all actives have a fitted effect of over 30% in size
Summary of the method: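 Kinetic calcium-flux fluorescence (2 min, 1 sec intervals) after compound addition in agonist mode. HTR2A-CHO cells were cultured 18 h, then dye-loaded 1 h at 37 C.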

[12] = target: Muscarinic acetylcholine receptor M1 (Homo sapiens) (UniProt P11229); test: Cholinergic receptor muscarinic 1 (CHRM1) small molecule antagonists, cell-based qHTS assay (AID 1963588); note: nearly all actives have a fitted effect of over 40% in size
Sequence of Muscarinic acetylcholine receptor M1 (Homo sapiens) (P11229 whole entry, looked up): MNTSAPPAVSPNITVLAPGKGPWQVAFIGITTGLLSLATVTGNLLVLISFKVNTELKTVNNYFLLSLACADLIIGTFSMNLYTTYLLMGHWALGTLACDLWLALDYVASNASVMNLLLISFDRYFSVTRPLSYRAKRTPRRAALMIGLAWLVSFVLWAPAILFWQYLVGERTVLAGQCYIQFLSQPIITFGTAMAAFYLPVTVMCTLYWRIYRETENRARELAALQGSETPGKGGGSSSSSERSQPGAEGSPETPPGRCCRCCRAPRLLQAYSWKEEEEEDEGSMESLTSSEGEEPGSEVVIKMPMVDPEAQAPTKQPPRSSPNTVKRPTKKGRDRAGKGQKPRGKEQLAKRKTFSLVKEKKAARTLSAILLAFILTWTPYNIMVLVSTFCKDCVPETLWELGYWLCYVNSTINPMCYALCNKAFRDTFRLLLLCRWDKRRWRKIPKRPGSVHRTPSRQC
Summary of the method: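 Compounds were tested at 15 concentrations in three independent runs. Dye-loaded CHRM1-CHO cells were exposed 5 min at room temperature before stimulation by acetylcholine added at 50nM. Intracellular calcium was read kinetically on FDSS for 3 min.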

[13] = target: Muscarinic acetylcholine receptor M1 (Homo sapiens) (UniProt P11229); test: Cholinergic receptor muscarinic 1 (CHRM1) small molecule agonists, cell-based qHTS assay (AID 1963589); note: nearly all actives have a fitted effect of over 35% in size
Summary of the method: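 Kinetic fluorescence (1 s intervals) of calcium-sensitive dye in human M1 CHO cells after compound addition; cells pre-incubated 18 h at 37 C/5% CO2 and dye-loaded 1 h.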

[14] = cAMP Responsive Elements (CRE) small molecule agonists, cell-based qHTS assay (AID 1963590)
Summary of the method: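 Test agents in DMSO were incubated 3 h at 37 C/5% CO2 with CRE-bla HEK 293T cells seeded 18 h earlier; LiveBLAzer B/G FRET substrate was added and read after 2 h at room temperature.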

[15] = cAMP Responsive Elements (CRE) small molecule antagonists, cell-based qHTS assay (AID 1963591; active = well fitted inhibition curve with a large enough effect in the signal ratio in the repeat runs, not every such curve was filed as active; the % refers to the signal ratio)
Summary of the method: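 Reporter line CRE-bla HEK 293T in dialyzed-FBS DMEM; cells preincubated 18 h, treated 3 h with compound plus NKH477 (0.25 uM final); LiveBLAzer FRET, 2 h RT.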

[16] = target: Beta-2 adrenergic receptor (Homo sapiens) (UniProt P07550); test: Adrenergic beta2 receptor (ADRB2) small molecule antagonists, cell-based qHTS assay (AID 1963592); note: series mostly up to about 92 µM; nearly all actives have a fitted effect of over 50% in size
Sequence of Beta-2 adrenergic receptor (Homo sapiens) (P07550 whole entry, looked up): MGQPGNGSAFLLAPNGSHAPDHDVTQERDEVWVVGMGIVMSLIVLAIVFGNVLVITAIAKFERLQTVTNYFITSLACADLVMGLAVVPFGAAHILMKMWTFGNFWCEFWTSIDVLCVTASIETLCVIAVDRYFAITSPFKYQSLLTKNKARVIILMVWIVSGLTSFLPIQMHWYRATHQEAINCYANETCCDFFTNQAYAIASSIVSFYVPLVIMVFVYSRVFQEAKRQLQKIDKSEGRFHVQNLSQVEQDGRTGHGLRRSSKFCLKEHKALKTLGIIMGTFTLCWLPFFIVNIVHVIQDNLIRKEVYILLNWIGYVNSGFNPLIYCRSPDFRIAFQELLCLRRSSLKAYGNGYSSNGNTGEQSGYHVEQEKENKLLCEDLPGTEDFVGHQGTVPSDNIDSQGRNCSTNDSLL
Summary of the method: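 Assay format: CHO-ADRB2 cells, 18-20hr seeding at 37C/5% CO2, then compound plus 1nM isoproterenol agonist mix for 0.5hr RT. Homogeneous time-resolved fluorescence cAMP detection after 1hr, expressed as 665/615 nm ratio.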

[17] = target: Beta-2 adrenergic receptor (Homo sapiens) (UniProt P07550); test: Adrenergic beta2 receptor (ADRB2) small molecule agonists, cell-based qHTS assay (AID 1963593);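 note: CHO cells stably overexpressing human ADRB2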
Summary of the method: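 CHO cells stably over-expressing ADRB2 were plated overnight at 37C, then dosed with compounds plus a stimulation mix containing 100uM IBMX and 25uM Ro-20-1724 for 0.5hr at room temperature. cAMP was measured by HTRF competition, 1hr.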

[18] = target: D(2) dopamine receptor (Homo sapiens) (UniProt P14416); test: Dopamine D2 receptor (DRD2) small molecule antagonists, cell-based qHTS assay (AID 1963595; active = well fitted inhibition curve with a large enough effect in the signal ratio in the repeat runs, with a control signal flat; the % refers to the signal ratio)
Sequence of D(2) dopamine receptor (Homo sapiens) (P14416 whole entry, looked up): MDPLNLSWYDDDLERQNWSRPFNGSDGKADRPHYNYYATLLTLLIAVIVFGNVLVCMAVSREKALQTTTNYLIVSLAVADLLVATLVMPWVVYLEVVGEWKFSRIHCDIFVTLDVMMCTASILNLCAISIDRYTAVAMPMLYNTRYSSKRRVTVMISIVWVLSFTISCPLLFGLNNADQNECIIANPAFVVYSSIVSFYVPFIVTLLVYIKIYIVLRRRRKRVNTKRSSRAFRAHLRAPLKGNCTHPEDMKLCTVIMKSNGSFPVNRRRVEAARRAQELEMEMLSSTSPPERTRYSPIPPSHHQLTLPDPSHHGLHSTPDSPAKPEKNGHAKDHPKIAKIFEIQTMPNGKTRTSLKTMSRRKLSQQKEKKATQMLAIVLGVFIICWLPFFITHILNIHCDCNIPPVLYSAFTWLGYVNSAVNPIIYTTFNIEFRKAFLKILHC
Summary of the method: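 HEK293 cells stably expressing DRD2 were preincubated with 0.1 mM Ro20-1724, then with compound for 10 min at room temperature. Cells were stimulated with 200 nM NKH477 plus 12 nM quinpirole for 30 min, and cAMP was read by HTRF.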

[19] = target: D(2) dopamine receptor (Homo sapiens) (UniProt P14416); test: Dopamine D2 receptor (DRD2) small molecule agonists, cell-based qHTS assay (AID 1963594); note: nearly all actives have a fitted effect of over 35% in size
Summary of the method: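 cAMP accumulation in DRD2-HEK293 cells measured by HTRF after 1 h detection; compounds added 10 min before NKH477 (200nM […]) forskolin-analogue stimulation, 30 min at room temperature, with Ro20-1724 present at 0.1 mM final.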

Measured: Potency

CO[Si](CCCNCCC[Si](OC)(OC)OC)(OC)OC
not listed: [19]
inactive: all other assays above

COC(/C=C(\C)CCC=C(C)C)OC
not listed: [16] | [18]
inactive: all other assays above

O=C(c1ccc(Cl)cc1)c1ccc(Cl)cc1
not listed: [19]
inactive: all other assays above
